# High-throughput results: PubChem, National Center for Advancing Translational Sciences (NCATS)
# In the library only some 2.5% were active in any assay of this set; here they are far more common.
# Akt phos inh = HTS Assay for Inhibitors of Akt Phophorylation: Primary Screen; Neuro2A IGF-stimulated pAkt S473 HTRF, 20 min; hits give low values; 360,000 compounds, 0.32% hits; activity change, % for hits at 50 µM; in the data active = activity change below about -80%; inconclusive = mostly about -51% to -80%; note: % is set by controls: 0 for no effect and ±100 for the full control effect
#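 Neuro2A cells (4,500/well, DMEM with 0.5% FBS) were treated with compound at a single 50 µM final concentration, stimulated with 6 nM IGF for 20 min at 37 °C, and lysed. Phospho-Akt Ser473 was read by HTRF as 665/615 ratio ×10^4.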
# aSyn yeast inh = qHTS of alpha-syn Inhibitors | Yeast expressing alpha-synuclein, growth rescue, BacTiter-Glo, 24 h | Potency, µM (titrated, usually from 46.1 µM), inactives show at the top dose growth rescue (activation), actives largely listed as activators | 370,000 compounds, 0.14% hits | AID 652106, 2013; note: potency is the fitted concentration of half-maximal effect; % of control where 0% means no effect; nearly all actives have a fitted effect of over 65% in size
#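 Galactose-induced alpha-syn yeast (OD600=0.02, raffinose-pregrown) + pinned cpd, 24 hr, 30 deg C; growth by BacTiter-Glo luminescence. Growth restoration scores as activation.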
# CCT modulator = High-Throughput Screening for Modulators of Cytosolic Chaperonin Activity | AID 651819, 2012 | purified chaperonin ATPase assay, HTRF ADP detection, 30 min | 360,000 compounds, 0.3% hits | activity change, % (test concentration not listed), hits read low; in the data active = activity change below about -30%; note: % is set by controls: 0 for no effect and ±100 for the full control effect
#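 TRiC (40 or 20 nM final, by batch activity) in 30 mM Tris pH 7.4, 100 mM KCl, 5 mM MgCl2, 1 mM DTT was treated with compound at 76 uM single dose, then 10 uM ATP, 30 min at 37 °C. ADP was read by HTRF Transcreener.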
# Apoferritin bind = qHTS Assay for Identification of Novel General Anesthetics | Ferritin light chain (Equus caballus), P02791 | apoferritin/1-aminoanthracene competitive binding, fluorescence | Potency, µM (top dose mostly 77.5 µM), for the others: top-dose activity change, negative = displacement, actives largely listed as inhibitors | 350,000 compounds, 0.074% hits | AID 485281, 2010; note: potency is the fitted concentration of half-maximal effect; % is set by controls: 0 for no effect and ±100 for the full control effect; nearly all actives have a fitted effect of over 20% in size
# Target sequence (P02791 2-175 limits assumed): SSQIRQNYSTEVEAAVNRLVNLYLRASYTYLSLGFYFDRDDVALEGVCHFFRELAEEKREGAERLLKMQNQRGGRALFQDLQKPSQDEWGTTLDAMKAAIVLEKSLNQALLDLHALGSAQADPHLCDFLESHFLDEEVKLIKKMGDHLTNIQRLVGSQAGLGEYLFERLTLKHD
#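 Probe: 1-aminoanthracene (50% saturated, PBS). Protein: horse-spleen apoferritin, 10 uM. Incubation: 10 min, room temperature. Detection: 380 nm excitation, 535 nm emission. Analysis: normalized response, four-parameter Hill.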
# TDP43 rescue = qHTS of TDP-43 Inhibitors; TDP-43 expressing yeast growth rescue, BacTiter-Glo, 24 h; Potency, µM (highest dose often 46.1 µM), inactives show top-dose growth rescue (activation), hits mostly activators; 410,000 compounds, 1.8% hits; note: potency is the fitted concentration of half-maximal effect; % of control where 0% means no effect; nearly all actives have a fitted effect of over 50% in size
#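 Readout is BacTiter-Glo luminescence of cell growth, so inhibitors register as activators. TDP-43-expressing yeast at OD600=0.02 in galactose medium, after raffinose pregrowth to mid-log, were incubated with compound for 24 hr at 30 deg C.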
# Mito fusion yeast = qHTS Assay for Small Molecule Inhibitors of Mitochondrial Division or Activators of Mitochondrial Fusion; S. cerevisiae fusion-defective mutant growth rescue, CellTiterGlo 48 h; Potency, µM (doses to about 46.1 µM), for the others: top-dose growth rescue (activation), hits mostly activators; 320,000 compounds, 0.23% hits; note: potency is the fitted concentration of half-maximal effect; % of control where 0% means no effect; nearly all actives have a fitted effect of over 45% in size
#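 Read-out: ATP-based luminescence (CellTiterGlo, 10 min ambient) reporting growth of fusion-defective ts yeast after 48 hours at 37C on glycerol/ethanol YPEG medium in the presence of compound.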
# Starred values were filed as active, the others as inactive; i = inactive; ? = inconclusive; / = no result given; [ ] = dose if it differs, or a comment. Unless noted, calls come from the whole dose curve; as a rule, active = well fitted curve in the direction sought with a large enough effect; inconclusive = small, poorly fitted or top-dose-only effect, or another doubt; inactive = no such curve, though single readings can be large; an effect the other way counts as inactive or inconclusive.
SMILES,Akt phos inh,aSyn yeast inh,CCT modulator,Apoferritin bind,TDP43 rescue,Mito fusion yeast
Cc1[nH]n(-c2ccccc2)c(=O)c1/C=N/N1C(=O)c2cccc3cccc(c23)C1=O,i,?,0.1,-17.0%,17.8µM*,-4.0%
CCc1ccc(C(=O)c2cn(CC(=O)Nc3ccc4c(c3)OCO4)c3ccc(OC)cc3c2=O)cc1,/,/,/,-2.5%,22.3%,/
COc1ccccc1NC(=O)Nc1nn(C)c2cccc(N(C)C)c12,i,-41.7%,-5.5,-19.3%,20µM*,7.8%
CCc1nc2ccccc2c(=O)n1/N=C/c1ccc(Cl)cc1,i,2.1%,-32.7*,/,16.0%,/
O=C1CC(c2ccccc2)=Nc2ccccc2N1Cc1ccccc1,i,9.6%,-6.0,-8.0%,12.6µM*,-6.4%
Cc1ccccc1CSCc1ccc(C(=O)NCCc2ccccc2)o1,/,22.1%,/,27.9%,35.5µM*,/
CN(c1ncnc2onc(-c3cccc(Cl)c3)c12)C1CCCCC1,/,/,/,-7.3%,22.4µM*,/
CCN(C(=O)COC(=O)c1c2c(nc3ccccc13)/C(=C/c1ccccc1)CC(C)C2)C1CCS(=O)(=O)C1 (stereo not drawn),i,12.9%,0.6,12.1%,14.1µM*,20µM*
N#Cc1ccc(-c2nc3ccc(Br)cn3c2Cc2cccc(Cl)c2)cc1,i,-15.3%,1.8,/,?,/
O=C(NCC1CC1)[C@H]1C[C@@H]1[C@H](NP(=O)(c1ccccc1)c1ccccc1)c1ccccc1,/,/,/,7.0%,/,/
C=CCn1c(C)cc(C(=O)COC(=O)c2cncc(Br)c2)c1C,i,19.0%,-2.7,/,20µM*,9.9%
OC[C@@H]1OC(O)[C@@H](O)[C@H](O)[C@@H]1O (stereo partly drawn),/,/,/,-2.9%,/,/
CC(=O)Nc1ccc(S(=O)(=O)N2CCN(c3cc(C)ccc3C)CC2)cc1,i,9.1%,-1.9,-19.7%,28.2µM*,?
COC(=O)c1sc(-c2ccc(Cl)cc2)cc1N,i,1.9%,-40.1*,-1.6%,?,-4.7%
Cc1onc(-c2ccccc2Cl)c1C(=O)OCC(=O)Nc1ccc2c(c1)OCO2,i,-0.2%,-3.8,-13.4%,?,1.7%
Cc1cccc(NC(=S)NC(=O)C2CC2)c1,/,/,/,22.4µM*,/,-6.9%
Cc1ccccc1C(=O)Nc1ccccc1C(=O)NCc1ccccc1,i,-14.4%,-0.6,-19.9%,11.2µM*,5.6%
COc1ccc(/C=N/NC(=O)c2[nH]nc3c2CCc2ccccc2-3)cc1OC,i,-2.8%,-2.1,48.4%,0.0%,7.5%
Nc1[nH]c(=S)nc2nnsc12,/,-4.3%,/,/,/,/
Cc1cc2c(s1)c1c(n2C)C(=O)N(Cc2ccccc2F)C1,/,/,/,/,/,15.2%
O=C(CCCn1ccc2cc(S(=O)(=O)N3CCCC3)ccc21)NCc1ccc(Cl)cc1,/,/,/,63.5%,14.4%,/
COc1ccccc1C(=O)COC(=O)c1cc([N+](=O)[O-])ccc1N1CCOCC1,i,12.1%,-0.4,/,11.2µM*,-28.0%
Clc1ccc2c(Cl)cc[n+](CCC3CCCCC3)c2c1,/,-4.0%,/,/,/,/
CC(=O)N1N=C(c2ccc(Br)cc2)CC1c1cn(C)c2ccccc12 (stereo not drawn),i,?,1.2,-17.2%,25.1µM*,23.8%
Cc1cccc(CCn2c(=O)c3ccccc3n(Cc3ccccc3C)c2=O)c1,/,/,/,-4.4%,16.1%,/
SMILES,Akt phos inh,aSyn yeast inh,CCT modulator,Apoferritin bind,TDP43 rescue,Mito fusion yeast
COc1ccc(C(C#N)=Cc2cccc(OC)c2OC)cc1,i,-22.6%,0.5,/,17.8µM*,/
Cc1cc(C)c(C#N)c(SCc2ccccc2F)n1,i,0.9%,-0.7,-13.4%,-3.5%,16.7%
CC[C@H](C)[C@H](NC(=O)[C@H](CCCNC(=N)N)NC(=O)[C@@H](NC(=O)[C@H](CCCNC(=N)N)NC(=O)[C@H](CCCCN)NC(=O)[C@H](CCCNC(=N)N)NC(=O)[C@@H](NC(=O)[C@H](CC(N)=O)NC(=O)[C@@H](N)CS)[C@@H](C)O)[C@@H](C)CC)C(=O)N[C@@H](CCC(N)=O)C(=O)N[C@@H](CCCNC(=N)N)C(=O)NCC(=O)N1CCC[C@H]1C(=O)NCC(=O)N[C@@H](CCCNC(=N)N)C(=O)N[C@@H](C)C(=O)N[C@@H](Cc1ccccc1)C(=O)N[C@H](C(=O)N[C@H](C(=O)N[C@H](C(=O)NCC(=O)N[C@@H](CCCCN)C(=O)O)[C@@H](C)CC)[C@@H](C)O)C(C)C,/,/,/,-9.4%,/,/
Cc1cccc(OCCn2c(CCNC(=O)C3CCCCC3)nc3ccccc32)c1,/,6.3%,/,/,/,/
COc1ccccc1C(=O)Nc1nnc(SCc2cc(=O)n3ccc(C)cc3n2)s1,/,/,/,-8.6%,0.0%,/
CNc1ccc(/C=C2\C=Cc3ccccc32)cc1Cl,/,-16.4%,/,/,/,/
O=C(Nc1ncc2c(n1)-c1ccccc1CC2)c1ccc(F)cc1,-119.6%*,5.1%,-1.6,-13.3%,10µM*,0.3%
O=C(Nc1ccc2c(c1)CCCN2C(=O)c1cccs1)c1cccc(C(F)(F)F)c1,/,/,/,-20.7%,3.5%[9.22 µM],/
NC(=O)CSc1nnc(Cc2csc(Nc3ccccc3)n2)n1Cc1ccccc1,i,1.7%,-68.6*,-14.5%,-11.7%,1.3%
COc1ccccc1-c1cccc([C@@H]2C[C@H]3[C@H](CON3C)CN2C(=O)CCc2ccccc2)c1,i,14.9%,-1.1,/,28.2µM*,/
CCOC(=O)C(=CNc1cccc(C)c1C)C(=O)OCC,i,-7.7%,-122.3*,-2.3%,-4.3%,-0.7%
Cn1ncc2c(Nc3ccc4ccccc4c3)ncnc21,i,-6.1%,3.5,-19.1%,10µM*,2.8%
Fc1ccc(Nc2nc(SCc3cccc(F)c3)nc3ccccc23)cc1,/,/,/,35.1%,?,/
CCc1ccccc1NC(=O)c1nc2nc(C)cc(C(F)F)n2n1,/,/,/,-8.5%,20.4%,/
Cc1ccc2c(CC(=O)Nc3nc(C)cs3)coc2c1,i,-12.4%,2.5,-5.9%,11.2µM*,-15.2%
Cc1cc(=O)oc2cc(OCCc3ccccc3)ccc12,i,2.4%,1.0,-8.2%,12.6µM*,26.6%
COc1ccccc1C(=O)NCc1ccccc1,-106.1%*,7.9%,1.5,-15.0%,9.7%,3.0%
Cc1ccc(-c2nc(C(=O)NCc3ccccc3Cl)c3n2CCCCC3)cc1,/,12.4%,/,6.5%,35.5µM*,/
Cc1ccc(NC(=O)C(Cc2ccccc2)n2cccc2)cc1C (stereo not drawn),/,/,/,-1.2%,18.3%,/
O=C(NCc1ccccc1)[C@]1(C(F)(F)F)C[C@H](CCC2CCCCC2)CCCO1,/,/,/,3.8%,/,/
COc1ccc(/C=C/N(CCc2ccc(OC)c(OC)c2)C(=O)C(F)(F)F)cc1,/,/,/,-23.4%[15.3 µM],/,/
CCOc1cccc(C(=O)NC(=S)Nc2cccc(C)c2)c1,i,-21.6%,-0.5,0.6%,35.5µM*,0.6%
CC[C@H](C)[C@H](NC(=O)[C@H](CCCN=C(N)N)NC(=O)[C@H](CCCN=C(N)N)NC(=O)[C@H](CC(C)C)NC(=O)[C@H](Cc1ccccc1)NC(=O)CNC(=O)CN)C(=O)N[C@@H](CCCN=C(N)N)C(=O)N1CCC[C@H]1C(=O)N[C@@H](CCCCN)C(=O)N[C@@H](CC(C)C)C(=O)N[C@@H](CCCCN)C(=O)O,/,/,/,0.0%,/,/
